# In PubChem BioAssay (NCATS):
# “And” between values parts separate entries of the source, which are not always exact repeats. Identical values can stand only once. Records with an inconclusive call do not appear. Entries that show only a call come without a potency. The source made the active and inactive calls. Unless noted, calls come from the whole dose curve.
# Tests used:
# [1] = Primary qHTS for small molecule stabilizers of the endoplasmic reticulum resident proteome: Secreted ER Calcium Modulated Protein (SERCaMP) assay (AID 1508630; active = well fitted curve in the direction sought with a large enough effect; an effect the other way counts as inactive or inconclusive)
# Procedure, shortened: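 GLuc-SERCaMP-expressing SH-SY5Y cells, pretreated 16 h with compound, are challenged with thapsigargin to empty ER calcium stores; after 4 h, coelenterazine is added directly to the medium and luminescence is imaged.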
# [2] = target: Cytochrome P450 2C9 (Homo sapiens) (UniProt P11712); assay: Cytochrome P450 family 2 subfamily C member 9 (CYP2C9) small molecule antagonists: luciferase biochemical (cell-free) qHTS assay (AID 1645842; active = well fitted curve in the direction sought with a large enough effect in the repeat runs; an effect the other way counts as inactive or inconclusive; note: nearly all actives have a fitted effect of over 55% in size; note: potency is the fitted concentration of half-maximal effect)
# Procedure, shortened: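 Luminescence, after 20 min with luciferin detection reagent, reflected CYP2C9 turnover during a 1 h NADPH-driven reaction at 37C. Enzyme-substrate mix contained 0.4% bovine serum albumin and was preincubated with compound 10 min at room temperature.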
# [3] = Cytotoxicity counterscreen for inhibitors of SARS-CoV-2 cell entry (AID 1645845); note: nearly all actives have a fitted effect of over 50% in size; note: potency is the fitted concentration of half-maximal effect
# Procedure, shortened: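 Expi293F/hACE2 cells seeded overnight; cpd pin-transferred in DMSO, 1 h preincubation, + media, 48 h 37 C 5% CO2; ATPLite 1step luminescence; normalized to cells and no cells.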
# [4] = target: Cytochrome P450 2D6 (Homo sapiens) (UniProt P10635); assay: Cytochrome P450 family 2 subfamily D member 6 (CYP2D6) small molecule antagonists: luciferase biochemical (cell-free) qHTS assay (AID 1645840; active = well fitted curve in the direction sought with a large enough effect in the repeat runs; an effect the other way counts as inactive or inconclusive; note: nearly all actives have a fitted effect of over 55% in size; note: potency is the fitted concentration of half-maximal effect)
# Procedure, shortened: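 P450-Glo luminescent screen: recombinant CYP2D6 enzyme–proluciferin substrate mix preincubated with compound 10 min at room temperature, then NADPH regeneration added for 1 h at room temperature. Detection reagent added for 20 min; luciferin light read as relative luminescence units.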
# [5] = Primary qHTS to identify inhibitors of SARS-CoV-2 cell entry (AID 1645846); details: activity change, negative = inhibition: at 57.1 µM (top of the series) unless noted; note: nearly all actives have a fitted effect of over 45% in size; note: potency is the fitted concentration of half-maximal effect
# Procedure, shortened: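 HEK293-ACE2 (Expi293F, stable hACE2), 1500 cells/well, o/n 37C; cpd 23 nL pin, 1 h; MLV-PP w/ SARS-CoV-2-S (Wuhan-Hu-1, Δ19 C-term); 48 h 37C; Bright-Glo luminescence; normalized vs S-PP and bald PP.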
# [6] = A High-Content qHTS Against Drug Library for the Identification of Small Molecules that Inhibit DYT1 Early Onset Primary Dystonia-Associated Cell Pathology (AID 1645839)
# Procedure, shortened: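 Readout: %pathology, the punctate EGFP-TorsinA distribution from imaging, as the primary channel and cell count as the toxicity counterscreen. HEK293 Flp-In cells expressing delE TorsinA were induced with tetracycline and treated with compound for 48 h.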
# [7] = target: N-terminal Xaa-Pro-Lys N-methyltransferase 1 (Homo sapiens) (UniProt Q9BV86); assay: Confirmatory qHTS for Inhibitors of N-terminal methyltransferase 1 (NTMT1): MTaseGlo Assay (AID 1645874; active = well fitted curve in the direction sought with a large enough effect; an effect the other way counts as inactive or inconclusive; note: nearly all actives have a fitted effect of over 65% in size; note: potency is the fitted concentration of half-maximal effect;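 for activity change, negative = inhibition: luminescence from SAH made as NTMT1 methylates SPKRIA peptide using SAM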)
# Procedure, shortened: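 Preincubation of NTMT1 (125 nM) plus SAM (100 uM) with test compounds lasted 15 min; methylation of 1 uM SPKRIA then proceeded 30 min in the dark at room temperature. Luciferase signal reported SAH produced.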
# [8] = target: Papain (Carica papaya) (UniProt P00784); assay: Primary qHTS assay for inhibitors of the protease papain (AID 1645873; active = well fitted curve in the direction sought with a large enough effect; an effect the other way counts as inactive or inconclusive;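 note: papain turnover of Z-FR-AMC read as the AMC fluorescence gain over 10 min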)
# [9] = target: Cytochrome P450 3A4 (Homo sapiens) (UniProt P08684); assay: Cytochrome P450 family 3 subfamily A member 4 (CYP3A4) small molecule antagonists: luciferase qHTS assay (AID 1645841; active = well fitted curve in the direction sought with a large enough effect in the repeat runs; an effect the other way counts as inactive or inconclusive; note: nearly all actives have a fitted effect of over 45% in size; note: potency is the fitted concentration of half-maximal effect)
# Procedure, shortened: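 P450-Glo CYP3A4 enzyme with proluciferin substrate was preincubated with DMSO-dissolved compounds for 10 min at room temperature. NADPH regeneration solution started a 1 h reaction. Detection reagent stopped it, and luminescence was read after 20 min.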
# Sequence of Cytochrome P450 2D6 (Homo sapiens) (P10635 whole entry, looked up): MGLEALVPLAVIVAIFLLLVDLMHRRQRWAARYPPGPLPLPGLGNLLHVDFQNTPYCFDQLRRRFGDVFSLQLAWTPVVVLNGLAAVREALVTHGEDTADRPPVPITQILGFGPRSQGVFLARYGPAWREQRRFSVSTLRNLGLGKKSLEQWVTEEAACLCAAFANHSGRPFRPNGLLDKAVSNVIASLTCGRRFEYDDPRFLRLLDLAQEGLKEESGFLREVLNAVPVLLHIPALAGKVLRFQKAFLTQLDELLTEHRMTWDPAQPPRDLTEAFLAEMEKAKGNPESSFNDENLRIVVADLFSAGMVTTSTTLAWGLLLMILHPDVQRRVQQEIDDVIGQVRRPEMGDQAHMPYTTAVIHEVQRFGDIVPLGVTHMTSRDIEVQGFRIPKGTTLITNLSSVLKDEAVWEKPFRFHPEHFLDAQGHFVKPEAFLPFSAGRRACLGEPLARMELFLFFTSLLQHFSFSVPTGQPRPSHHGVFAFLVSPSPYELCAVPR
# Sequence of N-terminal Xaa-Pro-Lys N-methyltransferase 1 (Homo sapiens) (Q9BV86 whole entry, looked up): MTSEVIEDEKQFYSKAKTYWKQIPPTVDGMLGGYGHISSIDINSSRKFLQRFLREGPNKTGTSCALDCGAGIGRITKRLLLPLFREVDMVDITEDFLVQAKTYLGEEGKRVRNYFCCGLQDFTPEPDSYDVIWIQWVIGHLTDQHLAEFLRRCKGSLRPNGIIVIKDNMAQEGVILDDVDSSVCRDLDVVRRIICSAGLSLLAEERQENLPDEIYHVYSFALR
# Sequence of Cytochrome P450 2C9 (Homo sapiens) (P11712 whole entry, looked up): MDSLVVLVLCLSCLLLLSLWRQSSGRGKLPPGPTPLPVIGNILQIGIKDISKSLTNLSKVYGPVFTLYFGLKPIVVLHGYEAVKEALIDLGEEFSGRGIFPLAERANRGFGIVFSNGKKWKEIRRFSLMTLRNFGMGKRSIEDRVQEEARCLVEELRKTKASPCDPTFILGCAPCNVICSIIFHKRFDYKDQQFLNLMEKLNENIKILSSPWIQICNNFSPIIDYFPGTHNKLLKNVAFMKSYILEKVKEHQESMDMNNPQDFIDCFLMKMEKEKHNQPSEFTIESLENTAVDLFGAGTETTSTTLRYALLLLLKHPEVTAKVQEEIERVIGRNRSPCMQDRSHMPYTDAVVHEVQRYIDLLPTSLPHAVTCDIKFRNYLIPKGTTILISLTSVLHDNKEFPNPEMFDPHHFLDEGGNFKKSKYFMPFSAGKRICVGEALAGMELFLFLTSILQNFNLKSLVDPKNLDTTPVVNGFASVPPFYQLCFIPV
# Sequence of Cytochrome P450 3A4 (Homo sapiens) (P08684 whole entry, looked up): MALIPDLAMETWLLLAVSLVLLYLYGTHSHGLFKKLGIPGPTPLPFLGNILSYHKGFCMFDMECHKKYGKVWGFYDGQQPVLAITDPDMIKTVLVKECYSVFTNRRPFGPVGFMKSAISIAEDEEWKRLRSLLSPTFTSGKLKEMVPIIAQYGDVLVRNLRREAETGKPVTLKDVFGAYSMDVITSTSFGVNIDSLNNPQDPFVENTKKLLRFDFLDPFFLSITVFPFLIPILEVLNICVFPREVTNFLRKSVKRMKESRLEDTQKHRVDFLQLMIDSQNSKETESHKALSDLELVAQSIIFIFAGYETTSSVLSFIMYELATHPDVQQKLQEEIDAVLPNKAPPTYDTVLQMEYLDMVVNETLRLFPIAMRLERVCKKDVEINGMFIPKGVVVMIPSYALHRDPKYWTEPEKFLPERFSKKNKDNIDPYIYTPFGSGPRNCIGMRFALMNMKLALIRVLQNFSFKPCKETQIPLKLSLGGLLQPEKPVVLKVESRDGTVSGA
# Sequence of Papain (Carica papaya) (P00784 whole entry, looked up): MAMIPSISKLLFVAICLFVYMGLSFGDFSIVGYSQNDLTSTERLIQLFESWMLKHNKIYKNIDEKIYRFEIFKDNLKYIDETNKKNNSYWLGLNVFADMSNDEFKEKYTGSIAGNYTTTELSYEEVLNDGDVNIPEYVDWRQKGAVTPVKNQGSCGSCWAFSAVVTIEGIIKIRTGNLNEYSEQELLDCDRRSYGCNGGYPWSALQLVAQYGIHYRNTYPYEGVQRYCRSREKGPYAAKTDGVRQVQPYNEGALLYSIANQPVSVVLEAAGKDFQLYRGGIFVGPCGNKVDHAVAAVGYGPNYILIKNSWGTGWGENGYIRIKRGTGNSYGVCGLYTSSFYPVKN
structure (smiles),measurement,setting,value
O=C(NC(=O)c1c(F)cccc1F)Nc1cc(Cl)c(OC(F)(F)C(F)C(F)(F)F)cc1Cl (configuration not stated),outcome,[1],inactive
same,Potency,[2],19.5 µM (active)
same,Potency,[3],inactive
O=C(CCl)c1ccc(Cl)cc1Cl,outcome,[1],inactive
same,Potency,[4],inactive
CC(CC(C(N)=O)(c1ccccc1)c1ccccc1)N(C)C (configuration not stated),outcome,[1],inactive
same,Potency,[4],7.76 µM (active)
same,Potency,[3],inactive
same,"activity change, negative = inhibition",[5],-7.18%
CN(C)CCc1c[nH]c2ccc(O)cc12,outcome,[6],inactive
same,Potency,[4],31 µM (active)
C[C@]12Cc3nonc3C[C@@H]1CC[C@@H]1[C@@H]2CC[C@@]2(C)[C@H]1CC[C@]2(C)O,outcome,[1],inactive
same,Potency,[4],inactive
C[C@@H]1CC[C@H]2[C@@H](C)C(=O)O[C@@H]3O[C@@]4(C)CC[C@@H]1[C@]32OO4,outcome,[1],inactive
same,outcome,[6],inactive
same,Potency,[3],inactive
same,"activity change, negative = inhibition",[5],-32%
Nc1ccc(N)cc1,outcome,[1],inactive
same,Potency,[2],15.5 µM (active)
C[C@H](N)[C@H](O)c1ccc(O)c(O)c1,outcome,[1],inactive
same,outcome,[6],inactive
same,Potency,[2],inactive
same,Potency,[3],inactive
same,"activity change, negative = inhibition",[5],-20.4%
CCOP(=S)(OCC)O/N=C(\C#N)c1ccccc1,outcome,[6],inactive
same,Potency,[4],13.8 µM (active)
C=CC[C@]1(O)CC[C@H]2[C@@H]3CCC4=CC(=O)CCC4=C3C=C[C@@]21C,outcome,[1],inactive
same,outcome,[6],inactive
same,Potency,[3],inactive
CC1COC2(c3ccccc3Cl)c3cc(Cl)ccc3NC(=O)CN12 (configuration not stated),outcome,[1],inactive
same,Potency,[4],11 µM (active)
same,Potency,[2],24.5 µM (active)
same,Potency,[5],inactive
CC1Sc2c(C(=O)O)c(=O)c3cc(F)c(N4CCNCC4)cc3n21 (configuration not stated),outcome,[6],inactive
COc1cc(N)c(Cl)cc1C(=O)NC1CN2CCC1CC2 (configuration not stated),outcome,[1],inactive
same,Potency,[4],15.5 µM (active)
CN1CCC(N(Cc2ccccc2)c2ccccc2)CC1,outcome,[6],inactive
same,Potency,[4],0.11 µM (active)
O=C(CCCCl)c1ccc(F)cc1,outcome,[1],inactive
same,Potency,[4],inactive
same,Potency,[2],inactive
C[C@]12CC[C@H](O)CC1=CC[C@@H]1[C@@H]2CC[C@]2(C)C(=O)CC[C@@H]12,outcome,[1],inactive
same,Potency,[2],inactive
same,Potency,[3],inactive
same,Potency,[5],inactive
CCc1cc(OC)c(C[C@H](C)N)cc1OC,outcome,[1],inactive
same,outcome,[6],inactive
same,Potency,[2],inactive
same,Potency,[7],inactive
O=C(O)CCCCCCNC1c2ccccc2CCc2ccccc21,outcome,[1],inactive
same,Potency,[2],inactive
CCCC(C)C1(CC)C(=O)N=C(S)NC1=O (configuration not stated),outcome,[6],inactive
CC[C@H]1C[C@@H]2C[C@H]3c4[nH]c5ccc(OC)cc5c4CCN(C2)[C@@H]13,outcome,[6],inactive
C#C[C@]1(O)C=C[C@H]2[C@@H]3CCC4=CC(=O)CC[C@@H]4[C@H]3CC[C@@]21CC,outcome,[1],inactive
same,outcome,[6],inactive
same,Potency,[2],2.75 µM (active)
same,Potency,[3],inactive
same,"activity change, negative = inhibition",[5],-10.9%
CCCCCCCCCCCC[N+](C)(C)CCOc1ccccc1,outcome,[1],inactive
same,Potency,[3],20 µM (active)
CCOC(=O)c1ncn2c1CN(C)C(=O)c1c(I)cccc1-2,outcome,[1],inactive
same,Potency,[2],inactive
same,Potency,[3],inactive
same,Potency,[5],inactive
CN1C(=O)CN=C(c2ccccc2)c2cc([N+](=O)[O-])ccc21,outcome,[1],inactive
same,Potency,[2],inactive
C[C@]12CC[C@H]3[C@@H](CCC4=CC(=O)CC[C@@]43C)[C@@H]1CC[C@@H]2C(=O)O,outcome,[6],inactive
same,Potency,[4],inactive
CCOC(=O)c1cncn1C(C)c1ccccc1 (configuration not stated),outcome,[1],inactive
same,outcome,[6],inactive
same,Potency,[2],11 µM (active)
same,Potency,[3],inactive
same,Potency,[5],inactive
COc1ccc2c3c1O[C@H]1[C@@H](O)C=C[C@H]4[C@@H](C2)N(C)CC[C@@]341,outcome,[1],inactive
same,Potency,[2],inactive
Cc1nnc2n1-c1sc(CCc3ccc(CC(C)C)cc3)cc1C(c1ccccc1Cl)=NC2C (configuration not stated),outcome,[1],inactive
same,Potency,[5],22.4 µM (active)
COc1ccc(C(=O)N2CCCC2=O)cc1,outcome,[1],inactive
same,outcome,[6],inactive
same,Potency,[2],inactive
same,Potency,[3],inactive
same,Potency,[5],inactive
same,"activity change, negative = inhibition",[5],9.75%
same,outcome,[8],inactive
COc1ccc2c(C(=O)c3ccc(Cl)cc3)c(C)n(CC(=O)O)c2c1,outcome,[6],inactive
c1ccc2c(c1)Sc1ccccc1N2CC1CN2CCC1CC2 (configuration not stated),outcome,[1],inactive
same,Potency,[4],0.123 µM (active)
same,Potency,[2],inactive
O=C1CN2CCOC2(c2ccccc2Cl)c2cc(Cl)ccc2N1 (configuration not stated),outcome,[1],inactive
same,Potency,[2],inactive
same,Potency,[3],inactive
same,"activity change, negative = inhibition",[5],-6.92%
CCC(=O)O[C@H]1CC[C@H]2[C@@H]3CCC4=CC(=O)CC[C@]4(C)[C@H]3CC[C@]12C,outcome,[1],inactive
same,Potency,[4],16.9 µM (active)
same,Potency,[2],24.5 µM (active) and 10.7 µM (active)
same,Potency,[3],inactive
same,Potency,[5],inactive
Cc1ccc([N+](=O)[O-])[c]2c1[O][Hg]2,outcome,[1],inactive
same,Potency,[4],0.347 µM (active)
same,Potency,[9],0.977 µM (active)
same,Potency,[2],0.436 µM (active)
same,Potency,[5],5.62 µM (active)
same,Potency,[7],0.728 µM (active)
C[C@@H]1O[C@@H](O[C@@H]2C=C3CC[C@@H]4[C@H](CC[C@]5(C)[C@@H](c6ccc(=O)oc6)CC[C@]45O)[C@@]3(C)CC2)[C@H](O)[C@H](O)[C@H]1O,outcome,[1],inactive
same,outcome,[6],inactive
same,"activity change, negative = inhibition",[5],-97.4%
CN(C)CCc1c[nH]c2cccc(O)c12,outcome,[1],inactive
same,outcome,[6],inactive
same,Potency,[7],inactive
C=CCOC(Cn1ccnc1)c1ccc(Cl)cc1Cl (configuration not stated),outcome,[1],inactive
same,Potency,[4],2.88 µM (active)
same,Potency,[2],0.683 µM (active)
same,Potency,[3],inactive
CCC1(CC)C(=O)NC(=O)NC1=O,outcome,[1],inactive
same,Potency,[4],inactive
same,Potency,[9],inactive
same,Potency,[2],inactive
COCC(=O)N(c1c(C)cccc1C)C(C)C(=O)OC (configuration not stated),outcome,[6],inactive
same,Potency,[2],inactive
CCCCC1C(=O)NC(=O)N(C2CCCCC2)C1=O (configuration not stated),outcome,[6],inactive
same,Potency,[4],inactive
same,Potency,[3],inactive
same,Potency,[5],inactive
C[N+]1(C)[C@@H]2CC[C@H]1CC(OC(=O)C(CO)c1ccccc1)C2 (some centres not stated),outcome,[6],inactive
same,Potency,[2],inactive
same,Potency,[3],inactive
same,Potency,[5],inactive
